PubChem BioAssay (Tox21)
Values without a mark were called inactive. Inconclusive results are not listed. A call without a number means that no potency is given here. Calls of active or inactive are those of the source. Unless noted, calls come from the whole dose curve; as a rule, active = well fitted curve in the direction sought with a large enough effect in the repeat runs; inconclusive = weak or mixed curves; inactive = no such curve, though single readings can be large; an effect the other way counts as inactive or inconclusive.

Key:
[1] = qHTS assay to identify small molecule agonists of the hypoxia (HIF-1) signaling pathway - cell viability counter screen (AID 1224844; calls by dose curve; note: nearly all actives have a fitted effect of over 50% in size)
Method in brief: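 Tox21 10K compounds were added to HRE-bla ME-180 cells (0.5% dialyzed FBS) and incubated 17 hrs at 37C; ATP-based CellTiter-Glo luminescence then reported cell viability in the same wells.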

[2] = qHTS assay to identify small molecule agonists of H2AX (AID 1224845; active = well fitted activation curve with a large enough effect in the signal ratio in the repeat runs, not every such curve was filed as active; the % refers to the signal ratio; note: potency is the fitted concentration of half-maximal effect)
Method in brief: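 Wild-type CHO-K1 cells plated overnight, then exposed 3 hr at 37C to compounds at 15 concentrations (0.76% DMSO). Lysed, then HTRF anti-pH2AX(S139)-cryptate/anti-H2AX-d2 detection after 24 hr at room temperature; emissions 665 and 620 nm.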

[3] = qHTS assay to identify small molecule agonists of the hypoxia (HIF-1) signaling pathway (AID 1224846; active = well fitted activation curve with a large enough effect in the signal ratio in the repeat runs, not every such curve was filed as active; the % refers to the signal ratio)
Method in brief: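 Steps: seed ME-180 HRE-bla cells (2,000/well, 0.5% dialyzed FBS); incubate 5 hrs at 37C; pin-transfer compounds or DMSO; incubate 17 hrs; add LiveBLAzer B/G substrate CCF4-AM; measure reporter activation by FRET.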

[4] = qHTS assay to identify small molecule agonists of H2AX - cell viability counter screen (AID 1224847; calls by dose curve; note: nearly all actives have a fitted effect of over 30% in size; note: potency is the fitted concentration of half-maximal effect)
Method in brief: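 Quantitative HTS viability measurement: CHO-K1 wild-type cells in serum (10% FBS) medium, short 3 hr drug exposure at 37C with 0.76% DMSO, CellTiter-Glo luminescent detection.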

[5] = qHTS assay to identify small molecule antagonists of the estrogen related receptor (ERR) signaling pathway from Tox21 library (AID 1224848); note: nearly all actives have a fitted effect of over 50% in size; note: potency is the fitted concentration of half-maximal effect
Method in brief: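 Screening used an ERR reporter line supplied by NTP, exposed for 18 h at 37 C to library compounds delivered in DMSO. Signal was luciferase luminescence developed with ONE-Glo at room temperature for 30 min.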

[6] = qHTS assay to identify small molecule agonists of the estrogen related receptor (ERR) signaling pathway from Tox21 library (AID 1224849; calls by dose curve; note: nearly all actives have a fitted effect of over 15% in size); settings: ERR reporter cell line, ONE-Glo luciferase, 18 h; at 92.4 µM (top of the series) unless noted
Method in brief: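 Agonist signal is luciferase luminescence from an ERR reporter cell line treated 18 h at 37 C with DMSO-dissolved compounds, read 30 min after ONE-Glo addition at room temperature.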

[7] = qHTS RealTime-Glo MT Cell Viability Assay in HEK293 cells - 32 hour (AID 1224868); note: nearly all actives have a fitted effect of over 50% in size; note: potency is the fitted concentration of half-maximal effect
Method in brief: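 Viability tracked continuously by luminescence as live cells reduce a prosubstrate for NanoLuc; HEK293 cells preincubated 5 h, compound-treated at 37 C, and read at 0, 8, 16, 24, 32 and 40 h.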

[8] = A CellTox Green Cytotoxicity Assay to monitor cytotoxicity in HEK293 cells - 0 hour (AID 1224869); note: nearly all actives have a fitted effect of over 50% in size; note: potency is the fitted concentration of half-maximal effect
Method in brief: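 Cytotoxicity was tracked continuously in HEK293 cells by a DNA-binding dye excluded from viable cells. Compounds were transferred in DMSO 5 h after seeding; fluorescence was recorded at intervals up to 40 h.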

[9] = qHTS RealTime-Glo MT Cell Viability Assay in HepG2 cells - 40 hour (AID 1224870); note: nearly all actives have a fitted effect of over 50% in size
Method in brief: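 HepG2 cells mixed with RealTime-Glo MT reagents (NanoLuc plus cell-permeant prosubstrate) were seeded at 600 cells/well, incubated 5 h at 37 C/5% CO2, then pinned with compounds in DMSO; nonlytic luminescence tracked viability during 40 h treatment.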

[10] = qHTS RealTime-Glo MT Cell Viability Assay in HepG2 cells - 24 hour (AID 1224867); note: nearly all actives have a fitted effect of over 50% in size
Method in brief: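 Viability was tracked continuously by NanoLuc luminescence from prosubstrate reduced by living HepG2 cells, at successive time points over 40 h of compound exposure. Cells with reagent were preincubated 5 h at 37 °C before compound addition.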

Compound | Potency [1] | Potency [2] | outcome [3] | Potency [4] | Potency [5] | activity change, positive = activation [6] | Potency [7] | Potency [8] | Potency [9] | Potency [10]
C=C(C#N)CCC#N | inactive | inactive | inactive | inactive | inactive | 0.822% | inactive | inactive | inactive | –
BrCCCCBr | inactive | inactive | inactive | inactive | – | – | inactive | inactive | inactive | inactive
O=C1NCN(c2ccccc2)C12CCN(CCCOc1ccc(F)cc1)CC2 | inactive | inactive | inactive | inactive | inactive | -8.92% [at 42.5 µM] | – | inactive | inactive | –
N#CCc1ccccc1 | inactive | inactive | inactive | inactive | – | – | inactive | inactive | inactive | inactive
COP(=S)(OC)Oc1ccc([N+](=O)[O-])cc1Cl | inactive | inactive | inactive | inactive | – | -29.5% | inactive | inactive | inactive | inactive
CC(Cl)Cl | inactive | inactive | inactive | inactive | inactive | -9.34% | inactive | inactive | inactive | –
Nc1nc(N)nc(N)n1 | inactive | inactive | inactive | inactive | – | – | inactive | inactive | inactive | inactive
O=C(Nc1ccccc1)Nc1cnns1 | inactive | inactive | inactive | inactive | – | -23.5% | 27.5 µM (active) | inactive | inactive | inactive
C#CCOC(C(=O)OCCN(C)C)(c1ccccc1)c1ccccc1 | inactive | inactive | inactive | inactive | – | – | inactive | inactive | – | inactive
C=CC(C)=O | inactive | inactive | inactive | inactive | inactive | -0.611% | inactive | inactive | inactive | –
CC1C(=O)C[C@]2(C(C)C)C[C@H]12 (some centres undefined) | inactive | inactive | inactive | inactive | – | – | inactive | inactive | inactive | inactive
CCN(C)N=O | inactive | inactive | inactive | inactive | – | – | inactive | inactive | inactive | inactive
c1ccoc1 | inactive | inactive | inactive | inactive | – | – | inactive | inactive | – | inactive
CCOc1ccc(C(C)(C)COCc2cccc(Oc3ccccc3)c2)cc1 | inactive | inactive | inactive | inactive | – | – | inactive | inactive | – | inactive
O=C(OC1CCCCC1)c1ccccc1C(=O)OC1CCCCC1 | inactive | inactive | inactive | 106 µM (active) | – | – | inactive | inactive | – | inactive
O=C(O)c1ccccc1C(=O)Nc1cccc2ccccc12 | inactive | inactive | inactive | inactive | – | – | inactive | inactive | – | inactive
CC1CC(CC2CCC(N)C(C)C2)CCC1N (centres undefined) | inactive | inactive | inactive | inactive | – | – | 55.8 µM (active) | inactive | inactive | inactive
COC(=O)C(Cl)C(=O)OC | inactive | inactive | inactive | inactive | – | – | inactive | inactive | inactive | inactive

Compound | Potency [1] | Potency [2] | outcome [3] | Potency [4] | Potency [5] | activity change, positive = activation [6] | Potency [7] | Potency [8] | Potency [9] | Potency [10]
N#CCC#N | inactive | 89.8 µM (active) | inactive | inactive | – | – | inactive | inactive | inactive | inactive
COC(=O)c1cncn1C(C)c1ccccc1 (centres undefined) | inactive | inactive | inactive | inactive | – | – | inactive | inactive | inactive | inactive
COc1nn(C(=O)NS(=O)(=O)c2ccccc2OC(F)(F)F)c(=O)n1C | inactive | inactive | inactive | inactive | inactive | 1.4% | inactive | 31.7 µM (active) | inactive | –
C=CC(=O)OC | inactive | inactive | inactive | inactive | – | – | inactive | inactive | inactive | inactive
COCC(C)N(C(=O)CCl)c1c(C)csc1C (centres undefined) | inactive | inactive | inactive | inactive | 27.3 µM (active) | -54.8% | inactive | inactive | inactive | –
C=CCCl | inactive | inactive | inactive | inactive | – | – | inactive | inactive | inactive | inactive
CCCN(CC1CC1)c1c([N+](=O)[O-])cc(C(F)(F)F)cc1[N+](=O)[O-] | inactive | inactive | inactive | inactive | – | – | inactive | inactive | inactive | inactive
CC(C)(Cl)[N+](=O)[O-] | inactive | inactive | inactive | inactive | – | -29.2% | inactive | inactive | – | inactive
CCCN(CCCl)c1c([N+](=O)[O-])cc(C(F)(F)F)cc1[N+](=O)[O-] | inactive | inactive | inactive | – | inactive | -4.52% | inactive | inactive | – | inactive
CCCCCC[N+](=O)[O-] | inactive | inactive | inactive | inactive | – | – | inactive | inactive | inactive | –
C=CCC1([C@H](C)CCC)C(=O)NC(=O)NC1=O | inactive | inactive | inactive | inactive | – | – | inactive | inactive | inactive | inactive
O=C(NC(=O)c1c(F)cccc1F)Nc1cc(Cl)c(Oc2ncc(C(F)(F)F)cc2Cl)c(Cl)c1 | inactive | inactive | inactive | inactive | – | – | – | inactive | – | –
CC(C)(CCl)C(=O)Cl | inactive | inactive | inactive | inactive | – | – | inactive | inactive | inactive | –
CCCC(Cn1cncn1)c1ccc(Cl)cc1Cl (centres undefined) | inactive | inactive | inactive | – | 30.6 µM (active) | -61.7% | 21.9 µM (active) | inactive | inactive | inactive
O=Cc1ccc2c(c1)OCO2 | inactive | inactive | inactive | inactive | – | – | inactive | inactive | inactive | inactive
Nc1ccc([N+](=O)[O-])cc1[N+](=O)[O-] | inactive | inactive | inactive | – | – | – | – | inactive | inactive | inactive
CCCCNP(N)(N)=S | inactive | inactive | inactive | inactive | – | – | inactive | inactive | inactive | inactive
COc1ccc(-c2ccccc2)cc1NNC(=O)OC(C)C | inactive | inactive | inactive | – | 31.9 µM (active) | -62.9% | 51 µM (active) | inactive | inactive | –
